TEAD-YAP inh: TEAD-YAP interaction inhibition; inhibition, % at 9.12 µM; AID 1259422; 640,000 tested, 1.4% active; HEK-TIYL cells, TEAD-Gal4/YAP UAS-luciferase luminescence; in the data active means inhibition above about 32%;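 further: 0% = median of test compound wells and 100% = reference inhibitor wells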
GPR151 activ: human GPR151 activation | activation, % at 11.2 µM | PathHunter beta-arrestin GPR151 cells, luminescence | 650,000 tested, 1% active | AID 1508602; in the data active means activation above about 4.9%;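 further: 0% = median of compound wells and 100% = cells with positive control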
MITF primary: blocks human microphthalmia-associated transcription factor | O75030 | AlphaScreen MITF homodimerization, bead proximity signal | inhibition, % at 2.6 µM | 650,000 tested, 0.91% active | AID 1259374; in the data active means inhibition above about 50%;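 further: 0% = vehicle wells with protein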
Target sequence (O75030 whole entry, looked up): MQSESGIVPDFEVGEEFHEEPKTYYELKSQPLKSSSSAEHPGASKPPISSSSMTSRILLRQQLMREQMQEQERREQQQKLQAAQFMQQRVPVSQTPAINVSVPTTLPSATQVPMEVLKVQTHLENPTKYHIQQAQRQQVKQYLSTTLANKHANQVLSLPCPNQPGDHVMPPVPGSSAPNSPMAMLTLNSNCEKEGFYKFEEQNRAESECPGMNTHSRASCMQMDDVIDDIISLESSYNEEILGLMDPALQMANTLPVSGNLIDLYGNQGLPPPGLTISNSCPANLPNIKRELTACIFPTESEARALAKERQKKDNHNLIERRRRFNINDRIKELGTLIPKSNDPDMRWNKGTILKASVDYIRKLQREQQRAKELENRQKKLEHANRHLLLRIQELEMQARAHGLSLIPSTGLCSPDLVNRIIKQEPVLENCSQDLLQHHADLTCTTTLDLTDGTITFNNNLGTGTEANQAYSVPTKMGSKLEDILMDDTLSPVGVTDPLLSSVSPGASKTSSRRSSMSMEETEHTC
FBW7 act: human FBW7 E3 ligase activation, primary screen. Q969H0. AlphaScreen FBW7–phospho-cyclin E peptide binding, activator screen. normalized activity (activation), % at 26.1 µM. 650,000 tested, 0.13% active; in the data active means normalized activity above about 1.9%;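 further: purified mutant Fbw7 with reduced substrate affinity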
GPR151 confirm: human GPR151 activation, confirmation screen; shares compounds with GPR151 activ; activation, % at 11.2 µM; GPR151 PathHunter beta-arrestin cells, luminescence, 90 min; % of EA-reagent control over plate median; 6,700 tested, under 10 active;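 active means mean percent activation across replicates above the confirmation screen cutoff of 4.91%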
GPR119 ag: activates human GPR119 in a GPR151 counter-screen; shares compounds with GPR151 activ; GPR119 PathHunter beta-arrestin cells, luminescence, 90 min; 0 = compound-well median, 100 = enzyme-acceptor control; activation, % at 11.2 µM; 6,700 tested, 0.3% active; AID 1508611;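 active means mean percent activation in the counterscreen above 29.09%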;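 further: counterscreen on off-target GPR119 to flag nonselective hits from the GPR151 activator screen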
Starred values were filed as active, the others as inactive; · = not tested or not shown; ! = not confirmed by another sample. Hits are enriched below; roughly 3.4% of the tested compounds scored in any of these assays.

SMILES	TEAD-YAP inh	GPR151 activ	MITF primary	FBW7 act	GPR151 confirm	GPR119 ag
Cc1c(Br)c(C(F)(F)F)nn1CC(=O)Nc1cccc(O)c1	-0.8	10.0*	-11.9	0.1	1.4	10.4
O=C(Nc1ccc2c(c1)OCO2)c1ccc2nc(Nc3ccncn3)sc2c1	-16.8	-1.8	-4.1	-0.2	·	·
COc1ccc(-c2csc(NC(=O)c3ccc(C)o3)n2)cc1	0.1	9.6*	10.2	0.0	-0.1	11.8
Cc1ccc(C2=NN(C(=O)c3ccco3)C(O)(C(F)(F)F)C2)cc1 (centres undefined)	-9.4	-2.3	2.0	0.0	·	·
COc1ccc(/C(C)=N/NC(=O)CNC(=O)c2ccccc2O)cc1	-6.3	5.3*	4.2	0.2	-0.5	-7.6
CC(C)c1nnc(-c2cc3ccccc3n2Cc2ccccc2)o1	-6.3	5.6*	-11.2	-0.2	-1.3	-13.1
CCNC(=O)c1ccc(CN2CCN(c3ccccc3)CC2)cc1	-1.5	-0.9	-14.2	0.2	·	·
COc1ccc(C2C(C#N)=C(N)Oc3c2sc2ccccc32)cc1[N+](=O)[O-] (centres undefined)	15.4	-0.3	15.0	0.3	·	·
O=c1c(O)c(-c2ccccc2)oc2cc(O)cc(O)c12	-21.1	-1.3	-18.6	-0.1	·	·
CC(=O)Nc1c2c(nn1-c1ccc(Cl)cc1)CS(=O)(=O)C2	-3.3	7.8*	14.2	0.8	-0.1	-1.5
Cc1nn(-c2ccc(Nc3ccc(NC(=O)c4cccc(F)c4)cc3)nn2)c(C)c1C	-21.9	7.6*	-13.4	0.0	2.7	14.5
COc1ccc(-c2ncccc2O)cc1	-43.9	5.2*	11.0	1.5	0.1	-1.9
COc1ccc(CCNC(=O)CCc2nc3cccnc3n2-c2ccccc2)c(OC)c1	3.9	5.1*	-0.9	0.0	-0.4	0.5
O=C1C(=O)N(CCCN2CCOCC2)C(c2cccnc2)/C1=C(/O)c1ccc(Br)cc1 (centres undefined)	11.8	9.1*	2.9	0.1	-1.2	-13.1
CCc1nnc(NC(=O)CCCOc2ccccc2C)s1	3.5	11.6*	-3.5	-0.2	1.3	-2.3
COc1cc(Nc2nc(Nc3ccc4c(c3)OCO4)c3ncn(Cc4ccc(C(F)(F)F)cc4)c3n2)cc(OC)c1OC	-5.1	5.5*	0.2	-0.3	0.2	-1.1
CN1CCN(C(=O)c2ccc(-c3nc4ccc(C(=O)NCc5ccccc5)cc4s3)cc2)CC1	0.7	1.1	-1.4	0.1	·	·
CCOC(=O)c1ccc(S(=O)(=O)Nc2c(C(=O)OCC)oc3ccccc23)cc1	4.4	-1.7	9.7	0.3	·	·
CCOCCCNCc1ccccc1OCc1ccccc1	0.4	12.7*	-13.0	-0.1	-0.5	-5.6
CCOC(=O)c1cnc(N2CCOCC2)[nH]c1=O	-5.5	-0.9	5.1	0.0	·	·
CCCCC/C=C\C/C=C\C/C=C\C[C@H]1O[C@H]1CCCC(=O)O	·	5.8*	-2.4	·	0.3	8.2
Clc1ccccc1CN1CCC(N2CCCCC2)CC1	6.4	-0.8	-4.3	-0.1	·	·
CC1=C(C(=O)OC2CCCCCCC2)C(c2ccc([N+](=O)[O-])cc2)NC(=O)N1 (centres undefined)	-18.6	0.4	-1.9	-0.1	·	·
CC1CCN(S(=O)(=O)c2cccc(-c3nnc(-c4cccc([N+](=O)[O-])c4)o3)c2)CC1	6.2	5.6*	0.1	-0.1	1.2	3.0
Cc1ccc(NC(=O)C2C3C=CC4(O3)C2C(=O)N(CCC2=CCCCC2)C4C(=O)NC2CCCCC2)cc1Cl (centres undefined)	-0.8	5.8*	-21.9	0.0	-0.5	-7.7
SMILES	TEAD-YAP inh	GPR151 activ	MITF primary	FBW7 act	GPR151 confirm	GPR119 ag
CCc1c(C)sc(NC(=O)c2noc(C(C)C)c2[N+](=O)[O-])c1C#N	12.0	0.5	3.4	-0.2	·	·
CCC1CCCCN1C(=O)c1sc2ncn(CCOC)c(=O)c2c1C (centres undefined)	5.5	0.7	10.2	0.5	·	·
O=C(Cc1ccc(N2CCC(NCCn3ccnc3)CC2)cc1)NCCc1cccc(F)c1	-2.3	6.0*	-7.7	-0.2	-0.6	-9.4
Cc1ccc(SCC(=O)Nc2cccc3ncccc23)cc1	4.3	6.0*	10.7	0.1	0.8	-9.4
CCCN(CCC)CCc1cccc2c1CC(=O)N2	-4.3	12.4*!	-8.7	-0.2	-0.2	-8.5
Cc1nn(C)c(C)c1-c1nc(Nc2ccc(N3CCOCC3)cc2)c2ncn(Cc3ccc(C(F)(F)F)cc3)c2n1	15.5	-0.5	1.9	0.0	·	·
CN(Cc1ccccc1)C(=O)C1CCN(S(=O)(=O)c2ccc3c(c2)OCC(=O)N3)CC1	-6.1	6.7*	-7.7	0.0	-1.3	-6.7
CCOC(=O)CSCC(=O)N1N=C(c2cccs2)CC1c1cccc(OC)c1OC (centres undefined)	5.1	6.6*	3.3	0.2	0.2	7.7
Cn1c(=O)c2c(nc(NCCO)n2Cc2ccc(Br)cc2)n(C)c1=O	20.8	5.5*	5.6	0.0	0.7	3.8
CCOc1ccc(CN2CCN(Cc3ccc(CO)o3)CC2CCO)cc1 (centres undefined)	-3.0	0.7	2.2	0.0	·	·
COc1cc(C(=O)N2CCCCC2)cc(Cl)c1OC	-5.5	6.8*	-1.8	-0.1	0.4	6.1
COc1ccc(C(=O)Cn2c(-c3nnc(C(C)C)o3)cc3ccccc32)cc1	-10.8	0.6	25.6	0.0	·	·
CCOC(=O)c1cnc2ccc(C)cc2c1NCCN1CCOCC1	-5.8	-1.2	-1.8	0.0	·	·
Cc1cccc(Nc2nc(N3CCCC3)nc(N3CCCC3)n2)c1	1.3	5.6*	4.0	0.0	1.4	4.1
O=C(Nc1ccccc1Br)c1c(O)c2cccc3c2n(c1=O)CC3	4.0	5.4*	-15.3	0.1	-0.9	-9.8
CC(C)n1c(NCc2cccnc2)nc2c(NC3CCN(Cc4ccccc4)CC3)ncnc21	20.3	0.2	14.7	-0.1	·	·
Cc1ccc(S(=O)(=O)N2CCOCC2)cc1C(=O)Nc1cccc(O)c1	10.2	0.1	2.2	0.1	·	·
COC(=O)COc1ccc(/C=C(/C#N)c2ccc([N+](=O)[O-])cc2)cc1Br	11.3	7.2*	3.4	-0.1	0.2	-0.3
CCOC(=O)C(C)OC(=O)c1ccc(Cl)c([N+](=O)[O-])c1 (centres undefined)	2.3	-1.0	1.2	-0.1	·	·
CCC(C(=O)N1CCN(c2ccc(F)cc2)CC1)n1sc2ccccc2c1=O (centres undefined)	12.5	0.3	7.7	-0.2	·	·
COc1ccc(Br)cc1S(=O)(=O)N1CCN(c2ccc(N3CCCC3)nn2)CC1	6.5	7.7*	2.6	-0.1	0.6	3.4
O=C(N1CCOCC1)N1CCN(Cc2ccc3c(c2)OCO3)CC1	10.6	6.1*	7.0	-0.1	0.3	-4.4
O=C(CCc1n[nH]c(=O)[nH]c1=O)N/N=C/c1ccc(C(=O)O)cc1	-5.7	-0.4	-2.6	-0.3	·	·
CCOc1ccccc1-c1nc(SCC(=O)Nc2ccc([N+](=O)[O-])cc2OC)n[nH]1	7.7	0.2	2.1	0.4	·	·
COc1cc(Nc2nc(NCc3ccc4c(c3)OCO4)nc3c2ncn3Cc2ccc(C(F)(F)F)cc2)cc(OC)c1OC	-4.4	-1.1	-2.9	0.0	·	·

Screens: PubChem BioAssay, The Scripps Research Institute Molecular Screening Center
